Common to all, as to type: functional
Test [1] has as its target Solute carrier family 2, facilitated glucose transporter member 1 (Homo sapiens) (UniProt P11166). Description: ST_JUDE_LEISH: Cytotoxicity at 2uM final concentration against transgenic Leishmania Mexicana promastigotes LmGLUT1 that are glucose transport deficient and complemented with the human glucose transporter GLUT1. Activity is measured by DNA content using SYBR green in vitro.

In test [2] the target is Hexose transporter 1 (Plasmodium falciparum) (UniProt O97467). Description: ST_JUDE_LEISH: Cytotoxicity at 2uM final concentration against transgenic Leishmania Mexicana promastigotes LmPfHT that are glucose transport deficient and complemented with the Plasmodium falciparum hexose transporter. Activity is measured by DNA content using SYBR green in vitro.
Test [3] has as its target Glucose transporter (Leishmania mexicana) (UniProt O61059). Description: ST_JUDE_LEISH: Cytotoxicity at 2uM final concentration against transgenic Leishmania Mexicana promastigotes LmGT2 that are glucose transport deficient and complemented with the L. Mexicana glucose transporter 2. Activity is measured by DNA content using SYBR green in vitro.

Each structure is given as a SMILES string.

A word on the inhibition: it is the drop in the measured response relative to a control, in per cent.

Chain of Solute carrier family 2, facilitated glucose transporter member 1 (Homo sapiens) (P11166 whole entry): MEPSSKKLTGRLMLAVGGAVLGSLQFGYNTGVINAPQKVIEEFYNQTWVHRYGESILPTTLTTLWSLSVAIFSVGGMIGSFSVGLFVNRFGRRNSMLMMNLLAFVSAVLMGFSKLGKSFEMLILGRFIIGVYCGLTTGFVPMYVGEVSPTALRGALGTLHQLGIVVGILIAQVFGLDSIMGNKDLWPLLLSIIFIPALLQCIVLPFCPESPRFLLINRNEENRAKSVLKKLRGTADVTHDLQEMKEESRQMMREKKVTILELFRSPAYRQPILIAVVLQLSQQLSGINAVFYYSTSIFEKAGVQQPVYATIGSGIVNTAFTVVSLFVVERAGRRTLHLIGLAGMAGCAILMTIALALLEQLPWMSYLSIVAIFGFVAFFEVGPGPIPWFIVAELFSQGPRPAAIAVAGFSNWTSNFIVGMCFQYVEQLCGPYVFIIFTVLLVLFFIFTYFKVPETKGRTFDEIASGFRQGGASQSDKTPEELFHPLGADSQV

Regarding `Nc1nc(N)c2cc3ccc(OCc4ccccc4)cc3nc2n1`, the inhibition in test [1] was 12.2%; in test [2], 9.05%; in test [3] it was 6.89%.
`CCOc1cc(NCCCNc2ncc([N+](=O)[O-])cc2C)nc2ccccc12`: the inhibition is 1.72% in test [1], -1.69% in test [2] and 0.83% in test [3].
As for `Cc1ccc(CON2C(N)=NC(N)=NC23CCCCC3)c2ccccc12`, the figures for the inhibition in test [1], in test [2] and in test [3] were 3.13%, 2.42% and 4.18%, respectively.
Regarding `Oc1ccc2nc(NCCCc3ccccc3)nc(NCCCc3ccccc3)c2c1`, the results for the inhibition in test [1], in test [2] and in test [3] were 28.4%, 20.7% and 11.1%, respectively.
For `N=C(N)NCCCCN(Cc1ccccc1)c1ccccc1`, in that order: 3.52%, 3.53% and 3.86%.
Consider `CCCNCc1ccc(-c2ccc(CN(CCOC)C(=O)CCC(=O)c3ccc(OC)c(F)c3)cc2)nc1`, for which the inhibition in test [1] was 0.12%; in test [2], 3.36%; in test [3] it was 1.5%.
Turning to `Cc1ccccc1C1CCN(C2CCC(NC(=O)/C=C/c3cccc(F)c3F)CC2)CC1` (stereo not given), the inhibition in test [1] stood at 5.69%; in test [2] it was 4.6%; in test [3], 6.25%.
Turning to `Cc1cc(N[C@@H](Cc2ccccc2)C(=O)NCCOc2ccccc2)nc(NCCOc2ccccc2)n1`, the inhibition in test [1] amounted to 1.88%; in test [2] it was 0.27%; in test [3] it was 2.71%.
With `Cc1cc(N[C@@H](Cc2ccccc2)C(=O)Nc2ccccc2)nc(NCCc2cccs2)n1`, the results for the inhibition in test [1], in test [2] and in test [3] were 4.14%, 2.39% and 1%, respectively.
In the case of `CCn1ccc2c(N3CCCS3(=O)=O)cc(C(=O)N[C@@H](Cc3ccccc3)[C@H](O)CNC(C)(C)CCCC(C)C)cc21`, the inhibition in test [1] is 7.39%; in test [2] it was 7.48%; in test [3], 2.41%.
For `N#Cc1cc(C(=O)Nc2ccccc2)c(N)nc1SCC(=O)Nc1ccc(Br)cc1`, the inhibition came out at 8.21% in test [1], 5.88% in test [2] and 4.96% in test [3].
In the case of `CC(C)(C)c1ccc(CNC(=O)c2cc(CNC3CCNC3)ccc2O)cc1` (stereo not given), the inhibition in test [1] stood at 1.88%; in test [2] it was 0.79%; in test [3], 0.53%.
With `C[C@@H](N/C(=N\c1ccc(-c2ccccc2)cc1)Nc1ccc(C#N)cc1O)c1ccc(Br)cc1`, the inhibition in test [1] was found to be 2.33%; in test [2], 2.45%; in test [3], 2.66%.
On to `Cc1cccc2c1NC(=O)/C2=N/NC(=S)N(C)C`, for which the inhibition in test [1] is 1.53%; in test [2] it was 4.53%; in test [3], 2.09%.
As for `Cc1ccc(CN2CCN(Cc3cccc(NC(=O)c4cccs4)c3)CC2)cc1C`, the values for the inhibition in test [1], in test [2] and in test [3] were 2.28%, 2.39% and 1.91%, respectively.
For `CC(=O)c1c(CC(=O)O)c2ccccc2n1O`, the inhibition came out at 2.28% in test [1], 4.52% in test [2] and 3.07% in test [3].
In the case of `N#Cc1cccc(C(=O)Nc2cccc(-c3ccc(CN4CCCC4)cc3)c2)c1`, the inhibition in test [1] came out at 1.56%; in test [2], 2.56%; in test [3] it was 2.89%.
For the compound `Cn1ccc(C(=O)Nc2ccc3c(c2)CN(Cc2ccc(N4CCCC4)o2)CCC3)n1`, the values for the inhibition in test [1], in test [2] and in test [3] were 28.5%, 54.6% and -0.65%, respectively.
As to `CCOCCCNc1sc(S(=O)(=O)c2ccccc2)nc1S(=O)(=O)c1ccc(C)cc1`, the inhibition turned out to be 8.93% in test [1], 8.79% in test [2] and 9.56% in test [3].
Turning to `CC(C)CCNc1nc(NCCc2ccccc2)c2cc(O)ccc2n1`, the inhibition in test [1] is 7.05%; in test [2], 3.99%; in test [3] it was -2.18%.
Taken in the same sequence, the figures for `CN1CCCc2ccc(NC(=O)c3cnc(-c4ccccc4)cn3)cc21` were 0.24%, 0.87% and -0.23%.
In the case of `CCNc1cc(C(=O)N[C@@H](Cc2ccccc2)[C@H](O)CNC2CCC(F)(F)CC2)c(F)c(N2CCCCS2(=O)=O)c1`, the inhibition in test [1] was -0.9%; in test [2] it was -1.47%; in test [3], -1.39%.
In the case of `NC1=NC(c2ccccc2)(c2ccccc2)C(=O)N1CCCCc1ccccc1`, the results for the inhibition in test [1], in test [2] and in test [3] were -0.67%, 0.44% and -1.44%, respectively.
Turning to `Cc1ccccc1Cn1ccc2c3c(N)nc(N)nc3ccc21`, the results for the inhibition in test [1], in test [2] and in test [3] were 92.7%, 87.7% and 81.9%, respectively.
As to `O=C(c1cccc(-c2noc(C(F)(F)F)n2)c1)N1CCN(c2nsc3ccccc23)CC1`, the inhibition in test [1] was -0.16%; in test [2], -1.92%; in test [3] it was -1.66%.
As to `CC(C)(C)c1ccc(CNCC(C)(C)c2nc(-c3ccnc(N)n3)c(-c3ccc(Cl)c(O)c3)[nH]2)cc1`, the results for the inhibition in test [1], in test [2] and in test [3] were 5.04%, 6.23% and 4.54%, respectively.
Taken in the same sequence, the figures for `O=C(c1ccc([N+](=O)[O-])o1)N1CCN(c2nc3c(Cl)cccc3s2)CC1` were 39.8%, 37.4% and 4.58%.
Taken in the same sequence, the figures for `O=C1C(c2ccccc2)=C(Nc2ccc([N+](=O)[O-])cc2)c2ccccc21` were 6.69%, 9.53% and 2.14%.
Taken in the same sequence, the figures for `Cc1ccc(C(NC(=O)c2ccccc2)c2ccc3cccnc3c2O)cc1` (stereo not given) were 4.29%, 6.5% and -0.04%.
Consider `c1cc(CNCC2CCCO2)cc(-c2ccc(-c3nc4ccccc4[nH]3)s2)c1` (stereo not given), for which the results for the inhibition in test [1], in test [2] and in test [3] were 0.61%, -3.37% and -0.92%, respectively.
For `Clc1ccc2c(NCCc3ccccc3)ccnc2c1`, in that order: 4.51%, 4.33% and 2.56%.
Regarding `COc1ccc(Nc2ncc(C#N)c(Nc3ccccc3C(N)=O)n2)cc1N1CCN(C)CC1`, the figures for the inhibition in test [1], in test [2] and in test [3] were 15.8%, 18.1% and 9.63%, respectively.
Take `N#Cc1ccc2c(c1)CCN(CCC1CCC(NC(=O)c3ccc(-c4ccccc4)s3)CC1)CC2` (stereo not given): the values for the inhibition in test [1], in test [2] and in test [3] were 4.75%, 3.75% and 2.43%, respectively.
In the case of `O=C(Nc1ccc2ccccc2c1)N1CCC(NCc2cccc([N+](=O)[O-])c2)CC1`, the figures for the inhibition in test [1], in test [2] and in test [3] were 2.09%, 1.61% and 0.78%, respectively.
As for `COc1ccc(C(=O)CCC(=O)N(Cc2ccc(-c3ccc(CNCCc4ccccc4)cn3)cc2)C(C)CN(C)C)cc1F` (stereo not given), the results for the inhibition in test [1], in test [2] and in test [3] were 2.12%, 1.14% and 0.82%, respectively.

The values above are taken from ChEMBL document CHEMBL3433997, “St. Jude Leishmania screening dataset” (2016).
